High-throughput results from PubChem.
AMA1-RON2 inh – AMA1-RON2 (P. falciparum) interaction inhibition; AlphaScreen AMA1-biotinylated RON2 peptide binding; Potency, µM (series often up to 58.2 µM), for inactives: at the highest dose activity change, negative = inhibition, most hits filed as inhibitors; 360,000 compounds, 0.2% hits; AID 720542; active = well fitted inhibition curve with a large enough effect; inconclusive = small, poorly fitted or top-dose-only effect; inactive = no such curve, though single readings can be large or run the other way;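 note: potency is the fitted concentration of half-maximal effect; 0% = vehicle wells and -100% = peptide control; nearly all actives have a fitted effect of over 45% in size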
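AMA1 (3D7) with his tag at 25 nM final met compounds first, then biotinylated RON2 peptide at 25 nM; detection used donor plus acceptor beads, 10 µg/mL apiece, read by AlphaScreen after 30 min at room temperature.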
Shiga toxin inh – Shiga toxin inhibition; Vero cells, Shiga toxin protein synthesis inhibition reporter; inhibition, % at 38.7 µM; 290,000 compounds, 9.2% hits; AID 2315; in the data active = inhibition mostly above about 28%, no sharp cut-off; inactive = mostly below about 43%; note: 0% is about no effect
CHX counter-1 – counter-screen hit for Shiga toxin inhibitors, cycloheximide; 300,000 compounds, 12% hits; cell reporter, cycloheximide protein synthesis inhibition counterscreen; max response, %; AID 2314; in the data active = max response mostly above about 13%, no sharp cut-off; inactive = mostly below about 14%; note: read at 38.3 µM for the half of the compounds with a filed dose; 0% is about no effect
LASV entry inh – blocks Lassa virus binding to or entry into cells | Potency, µM (highest dose often 37.9 µM), for the others: top-dose activity change, negative = inhibition, usual class: inhibitors | Lassa virus pseudotype entry inhibition, cell reporter | AID 540256 | 300,000 compounds, 1.2% hits; calls by dose curve; tested in HEK293 cells; note: potency is the fitted concentration of half-maximal effect; % is set by controls: 0 for no effect and ±100 for the full control effect; nearly all actives have a fitted effect of over 50% in size
Marburg entry inh – blocks Marburg virus binding to or entry into cells | Marburg virus pseudotyped entry inhibition, cell reporter | Potency, µM (series often up to 37.8 µM), without a hit: at the highest dose activity change, negative = inhibition, most hits filed as inhibitors | 300,000 compounds, 1.8% hits; calls by dose curve; tested in HEK293 cells; note: potency is the fitted concentration of half-maximal effect; % is set by controls: 0 for no effect and ±100 for the full control effect
CHX counter-2 – affects protein synthesis reporter in cycloheximide counter-screen. Potency, µM (top dose mostly 38.3 µM), without a hit: at the highest dose activity (activation), hits mostly activators. 510 compounds, 3% hits. AID 2318. shares compounds with Shiga toxin inh. Cycloheximide counterscreen, protein synthesis reporter, Shiga toxin assay; calls by dose curve; note: potency is the fitted concentration of half-maximal effect; 0% is about no effect
* = called active by the depositor; u = inconclusive; x = not tested or not shown; + = active, no number; ! = not confirmed by another sample; [ ] = another dose, or the depositor's remark. Shown is part of a subset that was picked to be rich in hits.

SMILES	AMA1-RON2 inh	Shiga toxin inh	CHX counter-1	LASV entry inh	Marburg entry inh	CHX counter-2
C=C1/C(=C\C=C2/CCC[C@]3(C)[C@@H]([C@H](C)CCCC(C)(C)O)CC[C@@H]23)C[C@@H](O)C[C@@H]1O	x	33	17	x	x	x
CN1CCN(C(=O)CN(C)S(=O)(=O)c2ccc(F)cc2)CC1	-10%	38*	-3	2%	6%[46.1 µM]	-1%
CC(C)n1nnnc1SCC(=O)N1CCN(Cc2ccc3c(c2)OCCO3)CC1	-3%	x	x	x	x	x
COc1ccc(-c2nc3ccccn3c2CN2CCN(c3ccccc3F)CC2)cc1	-11%	29	9	-13%	-18%[46.1 µM]	x
O=C(CSc1nnc(Nc2ccccc2F)s1)NC1CC1	-2%	x	x	x	x	x
O=C(OCc1csc(-c2ccccc2)n1)C1=NN(c2ccccc2)C(=O)CC1	-6%	x	x	x	x	x
COc1ccc(-c2nc3ccccc3c(=O)[nH]2)cc1	-3%	56*	43*	u	13µM*	x
O=C1N=C2C=CC(Cl)=CC2C(c2ccccc2)=N1 (centres undefined)	x	x	x	x	9%	x
COc1ccc2[nH]c(-c3ccccc3)cc(=O)c2c1	x	+	17	x	x	u
Cc1ccc(O)c(NC(=O)C2CCCCC2)c1	30%	34*	8	24%[46.1 µM]	19%[46.1 µM]	1%
COCCCNC(=O)c1cn(C)c(=O)c2c1c1ccccc1n2C	1%	33*	-1	-3%[46.1 µM]	0%[46.1 µM]	1%
Cc1ccc(OCC(=O)NNC(=O)CCC(=O)Nc2ccc(C)cc2C)cc1	15%	35*	-2	0%	11%	-1%
O=C(Sc1cccc2cccnc12)c1ccccc1Br	x	41*	8	x	x	9%
COC(=O)c1ccccc1C(=O)N(Cc1cccnc1)CC1CCCN(C2CCCCC2)C1 (centres undefined)	8%	13	6	x	x	x
COc1ccc(C(=O)c2coc3ccc(O)c(CN4CCCCC4)c23)cc1	0%	42	23	x	x	x
CCCSc1ncnc2[nH]ncc12	12%	x	x	-6%[46.1 µM]	3%[46.1 µM]	x
COc1cccc(CNC(=O)c2ccc(C)c(NC3=NC4CS(=O)(=O)CC4S3)c2)c1 (centres undefined)	0%	11*	-1	x	x	3%
COc1cc(-n2nnnc2SC)c(OC)cc1Cl	6%	47*	10	x	x	-1%
COc1ccc(-c2cn3c(C)c(C(=O)NC(C)C)sc3n2)cc1	9%	53*	8	0%	9%	3%
O=C(/C=C/c1ccc(S(=O)(=O)NCc2ccco2)cc1)N1CCN(c2ccccc2)CC1	-1%	66*	4	-13%[46.1 µM]	u	5%
Cc1c(C(=O)Nc2nc3ccccc3[nH]2)oc2ccc(Br)cc12	92%	14*	12	-2%	0%	10µM*
COc1ccccc1NC(=O)CSc1nnc(CC(=O)Nc2ccccc2F)n1C	4%	56*	11	6%[46.1 µM]	10%[46.1 µM]	-2%
O=C(/C=C/c1ccc(Cl)cc1)N1CCN(Cc2ccccc2)CC1	u	25*	9	0%	u	3%
CC(=O)Nc1cccc2ncccc12	-2%	41*	-3	13%	14%	-5%
CCn1nnnc1SCC(=O)Nc1ccc(F)cc1	11%	23	20	16%[46.1 µM]	25%[46.1 µM]	x
SMILES	AMA1-RON2 inh	Shiga toxin inh	CHX counter-1	LASV entry inh	Marburg entry inh	CHX counter-2
CC[C@H](C)[C@H](NC(=O)[C@H](C)NC(=O)[C@H](Cc1cnc[nH]1)NC(=O)[C@@H]1CCCN1C(=O)CNC(=O)[C@H](CC(C)C)NC(=O)[C@H](CC(C)C)NC(=O)[C@H](Cc1ccc(O)cc1)NC(=O)CNC(=O)[C@H](C)NC(=O)[C@H](CO)NC(=O)[C@H](CC(N)=O)NC(=O)[C@H](CC(C)C)NC(=O)[C@@H](NC(=O)[C@H](Cc1c[nH]c2ccccc12)NC(=O)CN)[C@@H](C)O)C(=O)N[C@@H](CC(=O)O)C(=O)N[C@@H](CC(N)=O)C(=O)N[C@@H](Cc1cnc[nH]1)C(=O)N[C@@H](CCCNC(=N)N)C(=O)N[C@@H](CO)C(=O)N[C@@H](Cc1ccccc1)C(=O)N[C@@H](CO)C(=O)N[C@@H](CC(=O)O)C(=O)N[C@@H](CCCCN)C(=O)N[C@@H](Cc1cnc[nH]1)C(=O)NCC(=O)N[C@@H](CC(C)C)C(=O)N[C@H](C(N)=O)[C@@H](C)O	x	-9	-9	x	x	x
CCOC(=O)C1=C(C)NC(=O)NC1c1ccc(OCC(=O)Nc2ccccc2)c(OC)c1 (centres undefined)	6%	39*	7	x	-3%	0%
Cc1ccc(C(=O)N/C(=C\c2cccs2)C(=O)NCCCN2CCOCC2)cc1	-3%	-13	-2	1%	u	x
Cc1cc(-c2cccc([N+](=O)[O-])c2)nc2ccccc12	-20%	-1	12	u	17%	x
Fc1cccc(CN2CCN3CCCC3C2C2CCCCC2)c1 (centres undefined)	-1%	-10	-3	-2%	u	x
CC(=O)c1cccc(NC(=O)Nc2sc3nc4n(c(=O)c3c2C)CCC(C)CC4)c1 (centres undefined)	x	x	x	x	34%[46.1 µM]	x
COCCNC(=O)c1ccc2c(c1)ncn2-c1cc(C)ccc1OC	x	x	x	8%[46.1 µM]	x	x
Cc1cccn2cc(-c3cccc(S(=O)(=O)N4CC(C)OC(C)C4)c3)nc12 (centres undefined)	9%	28*	-1	x	x	-1%
